According to PubChem BioAssay (NCI):
Compounds without any hit were thinned out: in the full panel of roughly 79,000, 15% have a hit. Values without a mark were called inactive. Activity calls are given as the source filed them. Rule as the data show it: active = growth inhibition above about 70%; inactive = the rest.

assay: NCI Yeast Anticancer Drug Screen. Data for the cln2 rad14 strain (AID 165);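 also: 0% = growth equal to vehicle treated cultures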; settings: S. cerevisiae cln2 rad14 strain, at 5.0 µM (retest, dose inferred, filed as 0.5), stronger effect = higher value
How it was run: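 Growth inhibition, relative to vehicle-treated controls, is the read-out. The test organism is a yeast strain with defined genetic alterations, cln2 rad14.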

**Q.** Which growth inhibition does the source give for `CSC(=S)N/N=C(\C)c1nccnc1C` here?
**A.** -10%

**Q.** With `CC(=O)Oc1cc2c(cc1OC(C)=O)OCC(c1ccccc1)C2` (centres undefined) as the compound, how does the growth inhibition read?
**A.** 3%

**Q.** With `O=Cc1ccc(O)c2ccccc12` as the compound, how does the growth inhibition read?
**A.** 1%

**Q.** With `CC(=O)N(C1=C(Cl)C(=O)c2ccccc2C1=O)c1ccc(Cl)cc1` as the compound, how does the growth inhibition read?
**A.** 95% (active)

**Q.** With `Cn1c2c(c3ccccc31)CCN1C[C@@H]3CCCC[C@H]3C[C@@H]21` as the compound, how does the growth inhibition read?
**A.** 6%

**Q.** Which growth inhibition does the source give for `CCOc1ncc(Cl)c(OCC)n1` here?
**A.** -7%

**Q.** For `C=C1C(=O)OC2C1CC1OC2C(C)CCC/C(C)=C\CCC1(C)O` (centres undefined), which growth inhibition is on record?
**A.** -6%

**Q.** Which growth inhibition does the source give for `CCCCN(CCCC)CCC(O)(c1ccc(OC)c2ccccc12)C(O)(CCN(CCCC)CCCC)c1ccc(OC)c2ccccc12` (centres undefined) here?
**A.** 35%

**Q.** With `CS/C(N)=N/NC(=O)CCC(=O)Nc1cc(Cl)c(Cl)cc1Cl` as the compound, how does the growth inhibition read?
**A.** 13%

**Q.** Which growth inhibition does the source give for `COc1ccc(OC)c(N=Nc2c(C)[nH]n(C(N)=S)c2=O)c1` here?
**A.** -2%

**Q.** For `O=C(CC(=O)c1ccccc1)CC1(O)CCCCC1`, which growth inhibition is on record?
**A.** -9%

**Q.** Which growth inhibition does the source give for `Nc1ccc2ccccc2c1Cc1c(O)ccc2ccccc12` here?
**A.** 1%

**Q.** For `CC[n+]1c(/C=C/c2cc(C(=O)OC)n3c2sc2ccccc23)sc2ccccc21`, which growth inhibition is on record?
**A.** 25%

**Q.** For `O=CNc1ccc2c(c1)Cc1cc(NC=O)ccc1-2`, which growth inhibition is on record?
**A.** -34%

**Q.** For `O=C1CC(c2ccccc2)C(=O)N2C(=O)CC(c3ccccc3)C(=O)N12` (centres undefined), which growth inhibition is on record?
**A.** -5%

**Q.** With `CN1CCN(CCOC(=O)N2c3ccccc3Sc3ccccc32)CC1` as the compound, how does the growth inhibition read?
**A.** 0%

**Q.** For `COc1nc(Nc2ccc(/C=C/c3ccc(Nc4nc(OC)nc(N(CCO)CCO)n4)cc3S(=O)(=O)O)c(S(=O)(=O)O)c2)nc(N(CCO)CCO)n1`, which growth inhibition is on record?
**A.** -1%

**Q.** For `NNC(=O)NN=C(c1ccccc1)c1ccccc1`, which growth inhibition is on record?
**A.** 0%

**Q.** With `CCOC(=O)C(Br)C(Br)c1cccc([N+](=O)[O-])c1` (centres undefined) as the compound, how does the growth inhibition read?
**A.** 92% (active)

**Q.** With `CCCCCCC(O)C(CO)CCCCC` (centres undefined) as the compound, how does the growth inhibition read?
**A.** 5%

**Q.** With `Oc1c(Br)c(Br)c(O)c(Br)c1Br` as the compound, how does the growth inhibition read?
**A.** 5%

**Q.** For `CC(=O)n1nc2c(c1CC(C)C)C(=O)C(Nc1ccccc1)=CC2=O`, which growth inhibition is on record?
**A.** 6%

**Q.** With `CC(C)(CCBr)[N+](=O)[O-]` as the compound, how does the growth inhibition read?
**A.** -52%

**Q.** Which growth inhibition does the source give for `Nc1ccccc1SCc1csc(-c2ccc(Cl)cc2)n1` here?
**A.** -10%

same assay, conditions: S. cerevisiae cln2 rad14 strain, at 50.0 µM (retest, dose inferred, filed as 5.0), stronger effect = higher value

**Q.** With `Cc1ccc2c(c1)CC1(C2)Cc2ccc(C)cc2C1=O` (centres undefined) as the compound, how does the growth inhibition read?
**A.** 39%

**Q.** Which growth inhibition does the source give for `NC1=CC(=O)c2ccccc2C1=O` here?
**A.** 33%

**Q.** For `CCCCC(CC(=O)O)c1ccc(Cl)cc1` (centres undefined), which growth inhibition is on record?
**A.** 37%

**Q.** Which growth inhibition does the source give for `OCCOCCO[P+]1(OCCOCCO)n2c3ccc2C(c2ccccc2)=C2C=CC(=N2)C(c2ccccc2)=c2ccc(n21)=C(c1ccccc1)C1=NC(=C3c2ccccc2)C=C1` here?
**A.** 99% (active)

**Q.** For `Clc1ccc2[nH]c(-c3ccccc3)c(-c3ccccn3)c2c1`, which growth inhibition is on record?
**A.** 97% (active)

**Q.** Which growth inhibition does the source give for `COc1cc(NS(C)(=O)=O)ccc1Nc1c2ccccc2nc2ccccc12` here?
**A.** 32%

**Q.** Which growth inhibition does the source give for `COC1/C=C/OC2(C)Oc3c(C)c(O)c4c(c3C2=O)C(=O)C=C(NC(=O)/C(C)=C\C=C\C(C)C(OC=O)C(C)C(O)C(C)C(OC(C)=O)C1C)C4=O` (centres undefined) here?
**A.** 3%

**Q.** Which growth inhibition does the source give for `COc1ccc(CN(C)c2c(C)ccc3ccccc23)cc1` here?
**A.** 59%

**Q.** For `CCOC(=O)c1c(-c2ccccc2)csc1NC(=O)CBr`, which growth inhibition is on record?
**A.** 98% (active)

**Q.** With `Nc1nc2nc(I)[nH]c2c(=O)[nH]1` as the compound, how does the growth inhibition read?
**A.** -4%

**Q.** For `CC(CN(CC(=O)O)CC(=O)O)N(CC(=O)O)CC(=O)O.[Cl][Pd][Cl]` (centres undefined), which growth inhibition is on record?
**A.** 81% (active)

**Q.** Which growth inhibition does the source give for `COC(=O)c1nc(=S)[nH]c(C(=O)OC)c1C(=O)c1ccc2ccccc2c1` here?
**A.** 96% (active)

**Q.** Which growth inhibition does the source give for `O=C(Nc1ccccc1)OCCc1ccc(Br)cc1` here?
**A.** -2%

**Q.** Which growth inhibition does the source give for `O=C(CCN1CCCCC1)/C(=C\c1ccc(Cl)cc1)c1ccccc1` here?
**A.** 91% (active)

**Q.** With `FC(F)(F)c1nc(S)cc(=S)[nH]1` as the compound, how does the growth inhibition read?
**A.** 22%

**Q.** With `CCCCC(=O)N/N=C/c1ccc([N+](=O)[O-])s1` as the compound, how does the growth inhibition read?
**A.** 38%

**Q.** Which growth inhibition does the source give for `CSC(=S)N/N=C(\C)c1nccnc1C` here?
**A.** 97% (active)

**Q.** For `CC(=O)Oc1cc2c(cc1OC(C)=O)OCC(c1ccccc1)C2` (centres undefined), which growth inhibition is on record?
**A.** 20%

**Q.** With `O=Cc1ccc(O)c2ccccc12` as the compound, how does the growth inhibition read?
**A.** 23%

**Q.** Which growth inhibition does the source give for `CC(=O)N(C1=C(Cl)C(=O)c2ccccc2C1=O)c1ccc(Cl)cc1` here?
**A.** 99% (active)

**Q.** With `Cn1c2c(c3ccccc31)CCN1C[C@@H]3CCCC[C@H]3C[C@@H]21` as the compound, how does the growth inhibition read?
**A.** -6%

**Q.** For `CCOc1ncc(Cl)c(OCC)n1`, which growth inhibition is on record?
**A.** 2%

**Q.** Which growth inhibition does the source give for `C=C1C(=O)OC2C1CC1OC2C(C)CCC/C(C)=C\CCC1(C)O` (centres undefined) here?
**A.** -8%

**Q.** Which growth inhibition does the source give for `CCCCN(CCCC)CCC(O)(c1ccc(OC)c2ccccc12)C(O)(CCN(CCCC)CCCC)c1ccc(OC)c2ccccc12` (centres undefined) here?
**A.** 99% (active)

**Q.** With `CS/C(N)=N/NC(=O)CCC(=O)Nc1cc(Cl)c(Cl)cc1Cl` as the compound, how does the growth inhibition read?
**A.** 13%

**Q.** For `COc1ccc(OC)c(N=Nc2c(C)[nH]n(C(N)=S)c2=O)c1`, which growth inhibition is on record?
**A.** 27%

**Q.** With `O=C(CC(=O)c1ccccc1)CC1(O)CCCCC1` as the compound, how does the growth inhibition read?
**A.** 14%

**Q.** For `Nc1ccc2ccccc2c1Cc1c(O)ccc2ccccc12`, which growth inhibition is on record?
**A.** 88% (active)

**Q.** For `CC[n+]1c(/C=C/c2cc(C(=O)OC)n3c2sc2ccccc23)sc2ccccc21`, which growth inhibition is on record?
**A.** 99% (active)

**Q.** With `O=CNc1ccc2c(c1)Cc1cc(NC=O)ccc1-2` as the compound, how does the growth inhibition read?
**A.** 10%

**Q.** With `O=C1CC(c2ccccc2)C(=O)N2C(=O)CC(c3ccccc3)C(=O)N12` (centres undefined) as the compound, how does the growth inhibition read?
**A.** -9%

**Q.** For `CN1CCN(CCOC(=O)N2c3ccccc3Sc3ccccc32)CC1`, which growth inhibition is on record?
**A.** 1%

**Q.** Which growth inhibition does the source give for `COc1nc(Nc2ccc(/C=C/c3ccc(Nc4nc(OC)nc(N(CCO)CCO)n4)cc3S(=O)(=O)O)c(S(=O)(=O)O)c2)nc(N(CCO)CCO)n1` here?
**A.** 17%

**Q.** With `NNC(=O)NN=C(c1ccccc1)c1ccccc1` as the compound, how does the growth inhibition read?
**A.** -12%

**Q.** With `CCOC(=O)C(Br)C(Br)c1cccc([N+](=O)[O-])c1` (centres undefined) as the compound, how does the growth inhibition read?
**A.** 99% (active)

**Q.** Which growth inhibition does the source give for `CCCCCCC(O)C(CO)CCCCC` (centres undefined) here?
**A.** 97% (active)

**Q.** For `Oc1c(Br)c(Br)c(O)c(Br)c1Br`, which growth inhibition is on record?
**A.** 13%

**Q.** For `CC(=O)n1nc2c(c1CC(C)C)C(=O)C(Nc1ccccc1)=CC2=O`, which growth inhibition is on record?
**A.** 99% (active)

**Q.** Which growth inhibition does the source give for `CC(C)(CCBr)[N+](=O)[O-]` here?
**A.** -68%

**Q.** Which growth inhibition does the source give for `Nc1ccccc1SCc1csc(-c2ccc(Cl)cc2)n1` here?
**A.** 97% (active)
